Screens as filed in PubChem.
KB-3-1 tox: qHTS assay for MDR1-selective chemotherapeutics: Primary screen using the parental adenocarcinoma cell KB-3-1. KB-3-1 viability, CellTiter-Glo ATP luminescence, 72 h. 400,000 tested, 1.4% active. Potency, µM (titrated, usually from 46.1 µM), usual class: cytotoxic; note: nearly all actives have a fitted effect of over 60% in size
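Using CellTiter-Glo luminescence, growth of non-resistant KB-3-1 adenocarcinoma cells is assessed 72 h after pin-tool compound addition at 37 °C. Normalized responses across the concentration series yield fitted curves.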
KB-V1 MDR tox: qHTS assay for MDR1-selective chemotherapeutics: Primary screen using the drug-selected MDR subline cells KB-V1; KB-V1 MDR cells viability, CellTiter-Glo, 72 h; Potency, µM (titrated, usually from 46.1 µM), hits mostly cytotoxic; 400,000 tested, 3.4% active; AID 1347076, 2019; note: nearly all actives have a fitted effect of over 60% in size
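Compound-treated KB-V1 multidrug-resistant cells, 72 h, 37 degrees C; viability by CellTiter-Glo. Fitted qHTS curves give the values.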
SW480 rerep: A quantitative high throughput screen for small molecules that induce DNA re-replication in SW480 colon adenocarcinoma cells; SW480 DNA re-replication, Hoechst DNA content imaging, 48 h; 340,000 tested, 1.8% active; Potency, µM (doses to about 46.1 µM), hits mostly activators; AID 624297, 2012; note: nearly all actives have a fitted effect of over 55% in size
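Treated cells incubate 48 hr (37 C, 5% CO2), are stained 40 min with Hoechst, and nuclear fluorescence is enumerated; a rise in nuclei with high DNA signal marks re-replication.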
S-ASM inh: Inhibitors of Secretory Acid Sphingomyelinase (S-ASM): qHTS; Sphingomyelin phosphodiesterase (Homo sapiens), P17405; placental ASM, HMU-PC fluorogenic substrate, 60 min; Potency, µM (doses to about 57.5 µM), actives largely listed as inhibitors; 340,000 tested, 0.006% active; AID 504937, 2011
Target sequence (P17405 47-631 limits assumed): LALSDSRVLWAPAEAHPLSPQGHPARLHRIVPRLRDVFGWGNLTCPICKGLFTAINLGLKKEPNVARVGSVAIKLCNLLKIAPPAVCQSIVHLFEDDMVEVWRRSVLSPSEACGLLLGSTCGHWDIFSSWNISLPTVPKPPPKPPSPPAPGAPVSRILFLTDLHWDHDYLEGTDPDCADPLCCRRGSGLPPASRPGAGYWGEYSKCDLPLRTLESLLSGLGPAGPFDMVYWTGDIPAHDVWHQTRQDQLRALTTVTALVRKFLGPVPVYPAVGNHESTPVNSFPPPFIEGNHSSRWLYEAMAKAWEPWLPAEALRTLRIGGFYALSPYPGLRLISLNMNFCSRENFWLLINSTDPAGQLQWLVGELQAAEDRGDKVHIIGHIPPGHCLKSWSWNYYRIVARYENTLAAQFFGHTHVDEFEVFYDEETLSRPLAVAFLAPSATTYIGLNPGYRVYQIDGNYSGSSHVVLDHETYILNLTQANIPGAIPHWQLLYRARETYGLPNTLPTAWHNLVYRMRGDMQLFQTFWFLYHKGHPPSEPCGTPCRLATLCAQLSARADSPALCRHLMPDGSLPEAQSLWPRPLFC
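Fluorescence read-out (Ex 386 nm, Em 447 nm) after stopping the reaction at pH 10. Enzyme: ASM from human placenta; substrate HMU-PC0, 9 uM final; 60 min, 37 °C. Compound preincubation 10 min, ambient temperature.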
Giardia killer: Small Molecules that selectively kill Giardia lamblia: qHTS; Giardia lamblia trophozoite viability; activity change, % at 7.66 µM, hits read low; 340,000 tested, 0.15% active; AID 540267, 2011; in the data active = activity change below about -80%; inconclusive = between about -30% and that limit;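 note: parasites exposed to compound for two days anaerobically before the ATP read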
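Giardia trophozoites, 100 cells per well, were exposed to compounds for 48 hrs at 37 deg C under anaerobic conditions; viability was then read as ATP content by bioluminescence after 15-30 min at room temperature.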
MCF10A rerep: A quantitative high throughput screen for small molecules that induce DNA re-replication in MCF 10a normal breast cells | 350,000 tested, 2.9% active | Potency, µM (top dose mostly 46.1 µM), most hits filed as activators | MCF 10A DNA re-replication, Hoechst nuclear intensity, 48 h; note: nearly all actives have a fitted effect of over 50% in size
Each line names hits and unclear results; the compound was inactive in the other large screens. Only some compounds are listed: those with a hit (about 6.9% of all), similar ones and a draw of the others. Unless noted, calls come from the whole dose curve; as a rule, active = well fitted curve in the direction sought with a large enough effect; inconclusive = small, poorly fitted or top-dose-only effect, or another doubt; inactive = no such curve, though single readings can be large; an effect the other way counts as inactive or inconclusive.

COc1ccc(C2c3c(ncn(Cc4ccco4)c3=N)Oc3ccc4ccccc4c32)cc1 (configuration not stated)	KB-3-1 tox inconclusive, KB-V1 MDR tox inconclusive, SW480 rerep inconclusive, MCF10A rerep inconclusive
Cc1cc(C)c(S(=O)(=O)Nc2ccc(-c3ccc(N4CCCCC4)nn3)cc2)c(C)c1	none (no result: SW480 rerep, S-ASM inh, Giardia killer, MCF10A rerep)
CCOC(=O)N1CCN(C(=O)c2cccc(S(=O)(=O)Nc3ccccc3Cl)c2)CC1	KB-V1 MDR tox 18.4µM
COc1cc(C(=O)Nc2ccccc2OCc2cc(=O)n3c(C)csc3n2)cc(OC)c1OC	none (no result: SW480 rerep, S-ASM inh, Giardia killer, MCF10A rerep)
CNC(=O)c1sc2nc(-c3ccc(OC)cc3)cn2c1C	none
CC1CCc2c(sc3nc(-c4cc5ccccc5oc4=O)nc(Cl)c23)C1 (configuration not stated)	KB-V1 MDR tox inconclusive (no result: SW480 rerep, S-ASM inh, Giardia killer, MCF10A rerep)
COc1cc2c(NC3CCN(C)CC3)nc(N3CCCN(C)CC3)nc2cc1OCCCCN(C)C	KB-3-1 tox 16.4µM (no result: SW480 rerep, S-ASM inh, Giardia killer, MCF10A rerep)
Cc1cc(C)cc(Nc2cnn(C34CC5CC(CC(CC(=O)O)(C5)C3)C4)c(=O)c2Cl)c1	SW480 rerep inconclusive, MCF10A rerep 23µM
COc1ccc(-c2noc(CSc3nnc(C)n3-c3ccc(OC)cc3)n2)cc1	none (no result: SW480 rerep, S-ASM inh, Giardia killer, MCF10A rerep)
O=C(COC(=O)C1(c2ccc(F)cc2)CCCC1)N1CCc2ccccc21	KB-V1 MDR tox 20.6µM
Cc1cc(C)c2c(n1)SCCN2C(=O)Nc1ccc(C(=O)Nc2cc(Cl)ccc2C)cc1	KB-3-1 tox inconclusive (no result: SW480 rerep, S-ASM inh, Giardia killer, MCF10A rerep)
Cc1ccc(-n2c(-c3ccccc3)n[nH]c2=S)cc1	none
CC(C)(C)n1nnnc1C(c1cc2ccccc2o1)N(Cc1ccccc1)Cc1ccccc1 (configuration not stated)	KB-3-1 tox inconclusive, KB-V1 MDR tox 20.6µM (no result: SW480 rerep, S-ASM inh, Giardia killer, MCF10A rerep)
CCN1C(=O)S/C(=C/c2ccc(Sc3nc4ccccc4[nH]3)o2)C1=O	KB-V1 MDR tox inconclusive, SW480 rerep 1.5µM, MCF10A rerep inconclusive
C=CCN(c1ccccc1OC)S(=O)(=O)c1cccc(C(=O)OCC(=O)c2c[nH]c3ccccc23)c1	KB-3-1 tox inconclusive, KB-V1 MDR tox 12µM, SW480 rerep inconclusive
O=C1CCC2=C1C(c1ccccc1Cl)N=C(Nc1nc3ccccc3o1)N2 (configuration not stated)	none (no result: SW480 rerep, S-ASM inh, Giardia killer, MCF10A rerep)
O=C(CCl)Nc1ccc(Oc2cnc3ccccc3n2)cc1	KB-3-1 tox 6.51µM, KB-V1 MDR tox 14.6µM, SW480 rerep inconclusive, MCF10A rerep inconclusive
CCc1nn(C(C)C(=O)N2CC(C)CC(C)C2)c(=O)c2cc3occc3n12 (configuration not stated)	none
O=C(c1ccc2c(c1)N(Cc1ccc(F)cc1)C(=O)c1ccccc1S2(=O)=O)N1CCC(Cc2ccccc2)CC1	none (no result: SW480 rerep, S-ASM inh, Giardia killer, MCF10A rerep)
O=C(CSc1nc(-c2ccc(F)cc2)[nH]c1-c1ccc(F)cc1)Nc1ccc2c(c1)OCCO2	KB-3-1 tox inconclusive, KB-V1 MDR tox 18.4µM (no result: SW480 rerep, S-ASM inh, Giardia killer, MCF10A rerep)
CCc1ccccc1NS(=O)(=O)c1ccc2c(c1)OCC(C(=O)N1CCCC1)O2 (configuration not stated)	none (no result: SW480 rerep, S-ASM inh, Giardia killer, MCF10A rerep)
O=C(NCC1CCCO1)c1ccccc1NS(=O)(=O)c1cccc([N+](=O)[O-])c1 (configuration not stated)	Giardia killer inconclusive
COc1ccc(OCC(=O)Nc2cc(-c3ccccc3F)nn2-c2ccccc2)cc1	none (no result: SW480 rerep, S-ASM inh, Giardia killer, MCF10A rerep)
CCC(C)Sc1ccc([C@@H]2[C@H]3C(=O)N(CC)C(=O)[C@H]3[C@]3(C(=O)OC)CCCCN23)cc1 (some centres not stated)	KB-3-1 tox inconclusive, KB-V1 MDR tox 10µM, SW480 rerep inconclusive
CCOc1c(Cl)cc(CNc2ccc(N3CCCC3)cc2)cc1OC	KB-3-1 tox inconclusive, SW480 rerep 10µM, MCF10A rerep inconclusive
COc1ccc(C(=O)C(CN2CCCC2)c2ccccc2)cc1 (configuration not stated)	KB-3-1 tox 7.1µM, KB-V1 MDR tox 7.1µM, SW480 rerep inconclusive, MCF10A rerep inconclusive
O=C(NCc1cccnc1)c1sc2ccccc2c1Cl	KB-3-1 tox inconclusive
CCN(CC)CCCN(C(=O)c1ccc(OC)cc1)c1nc(-c2ccc(OC)cc2)cs1	KB-3-1 tox inconclusive, SW480 rerep inconclusive, MCF10A rerep inconclusive
CCN1/C(=C2\SC(=S)N(Cc3ccccc3)C2=O)Sc2ccccc21	none
CCOC(=O)c1cnc2ccc(OC)cc2c1Nc1cccc(C(C)=O)c1	none (no result: SW480 rerep, S-ASM inh, Giardia killer, MCF10A rerep)
COCCCN(C(=O)c1ccco1)c1nc(-c2cc(OC)ccc2OC)cs1	KB-V1 MDR tox 1.8µM
Cc1sc(NC(=O)c2cc(-c3ccc(Cl)cc3)nc3ccccc23)c(C(N)=O)c1C	SW480 rerep inconclusive, MCF10A rerep 18.4µM
COc1ccc(Cl)cc1NC(=S)N(CCCN1CCOCC1)Cc1cn(C)c2ccccc12	KB-3-1 tox inconclusive, SW480 rerep 23µM, MCF10A rerep inconclusive
CCCn1nc(NC(=O)c2cccs2)c2cc3cc(C)ccc3nc21	KB-V1 MDR tox inconclusive, SW480 rerep 20.6µM, MCF10A rerep 18.4µM
COc1cccc(C(=O)Nc2cccc(C(=O)NCC(C)C)c2)c1	KB-V1 MDR tox 18µM
COc1cc(-c2nc(C)c(C(C)=O)n2O)ccc1OCC(=O)Nc1ccc(Cl)cc1	none
Cc1cc(-c2ccccc2)nc2cc(C(=O)Nc3ccc(Cl)c(Cl)c3)nn12	none (no result: SW480 rerep, S-ASM inh, Giardia killer, MCF10A rerep)
CC1(C(=O)NCc2ccccc2)Cc2c(-c3ccc4c(c3)OCO4)ccnc2O1 (configuration not stated)	KB-3-1 tox 4.6µM, KB-V1 MDR tox 2.1µM (no result: SW480 rerep, S-ASM inh, Giardia killer, MCF10A rerep)
CCCCC(=O)NNC(=O)c1c(O)c2ccccc2[nH]c1=O	KB-V1 MDR tox 9.2µM, MCF10A rerep inconclusive
CCC(c1nnc(SCC(=O)Nc2nnc(-c3ccccc3)o2)n1Cc1ccccc1)N(C)C (configuration not stated)	KB-V1 MDR tox 23.1µM
COc1ccc(OCCn2c(C3CC(=O)N(c4ccc(F)cc4)C3)nc3ccccc32)cc1 (configuration not stated)	none (no result: SW480 rerep, S-ASM inh, Giardia killer, MCF10A rerep)
COc1ccc(NC(=O)CN(Cc2ccccc2)Cc2ccccc2)cc1S(N)(=O)=O	KB-V1 MDR tox 21µM
CC(C)=CC(O)C/C(C)=C/COc1ccc2ccc(=O)oc2c1 (configuration not stated)	KB-3-1 tox 5.8µM, KB-V1 MDR tox 13µM, MCF10A rerep inconclusive
O=C(N[C@@H](Cc1ccccc1)C(=O)NC1CCCCC1)c1ccco1	KB-V1 MDR tox 13µM
